The source made the active and inactive calls. Calls follow the shape of the full dose curve.
Assay: NSCLC 2 Cell Viability Secondary Assay for qHTS Assay for Epigenetic Modulators
Settings: NSCLC 2 viability, MTS absorbance, 4 days
Excerpt: NIH Molecular Libraries Screening Centers Network [MLSCN] NIH Chemical Genomics Center [NCGC] MLSCN Grant: 1 X01 MH079860-01 Assay Provider: Elisabeth D. Martinez, University of Texas SW Medical Center NCGC Assay Overview: This secondary assay characterizes selected actives identified in the qHTS of the Locus Derepression (LDR) assay (PubChem AID 597). The LDR assay detects the derepression of a GFP reporter that is stably integrated in a region of the genome of murine c127i mammary cells that is presumably silenced. Compounds that cause derepression of the locus to express GFP are identified by enumerating GFP positive cells using a laser-scanning microplate cytometer. […] NSCLC 2 cell viability was measured using Cell Titer 96 AQueous One (Promega), an assay which detects the ability of metabolically active cells to reduce a tetrazolium salt substrate (MTS), into a soluble formazan product that can be measured by colorimetry.
NCGC Assay Protocol Summary NSCLC 2 cells were plated in 96-well flat bottom tissue culture dishes (Corning) and grown overnight at 37 C and 5% CO2, then treated with compounds, incubated 4 days, and assayed for viability using the Cell Titer 96 AQueous One kit (Promega) according to the manufacturer's protocol. Absorbance at 490 nm and 650 nm (reference) was measured by a Spectra Max (Molecular Devices). […]

Question: With `CN1CSC(=S)N(C)C1` as the compound, how does the outcome read?
Answer: Its outcome is “inactive”.

From PubChem BioAssay AID1037 (National Center for Advancing Translational Sciences (NCATS), 2008)
